# According to the antibiotic and cytotoxicity screens of Wong et al. (2023):
# Screen size: about 39,000 compounds; about 3,300 (8.5%) were called active. For the sample, actives were picked, then their nearest neighbours and some compounds at random.
# System: HepG2
# Experiment: cytotoxicity call (relative viability < 0.9)
# Conditions: 10 µM
row,SMILES,cytotoxicity call
1,C[C@@H]1CCCCO[C@H](CN(C)S(=O)(=O)c2ccc(F)cc2)[C@H](C)CN([C@H](C)CO)C(=O)c2cc(NS(=O)(=O)c3ccc(Cl)cc3)ccc2O1,inactive
2,C[C@@H]1CN([C@H](C)CO)S(=O)(=O)c2ccc(-c3ccc(C(=O)N(C)C)cc3)cc2O[C@H]1CN(C)C(=O)Cc1ccccn1,inactive
3,C[C@@H]1CN([C@H](C)CO)C(=O)Cc2cc(NC(=O)Cc3ccccc3)ccc2O[C@@H]1CN(C)Cc1ccc(Oc2ccccc2)cc1,active
4,COCc1cn(CC[C@H]2CC[C@@H](NC(=O)CCN3CCCCC3)[C@@H](CO)O2)nn1,inactive
5,COCC(=O)N1CC[C@]2(CC1)CN([C@H](CO)c1[nH]c3cc(ccc3c12)OC)C(=O)Nc1ccccc1F,inactive
6,CCCN(C)C[C@H]1OCCCC[C@@H](C)Oc2ccc(NC(=O)Nc3ccc(C(F)(F)F)cc3)cc2C(=O)N([C@@H](C)CO)C[C@H]1C,active
7,Cc1noc(C)c1S(=O)(=O)Nc1cccc2c1O[C@H](CN(C)Cc1ccc(C(=O)O)cc1)[C@H](C)CN([C@@H](C)CO)C2=O,inactive
8,Cc1noc(C)c1S(=O)(=O)Nc1ccc2c(c1)C(=O)N([C@@H](C)CO)C[C@H](C)[C@H](CN(C)S(C)(=O)=O)O2,inactive
9,C[C@H]1CN([C@@H](C)CO)C(=O)Cc2cc(NC(=O)Nc3ccc(C(F)(F)F)cc3)ccc2O[C@H]1CN(C)Cc1ccc(-c2ccccc2)cc1,active
10,O=C(C[C@@H]1C[C@@H]2c3cc(NC(=O)NC4CCCC4)ccc3O[C@@H]2[C@@H](CO)O1)NCc1ccc2c(c1)OCO2,inactive
11,C[C@@H]1CCCCO[C@H](CN(C)S(=O)(=O)c2ccc(Cl)cc2)[C@@H](C)CN([C@H](C)CO)C(=O)c2cc(NC(=O)Cc3ccccc3)ccc2O1,active
12,C[C@H]1CN([C@@H](C)CO)C(=O)c2cc(C#CC3(O)CCCC3)cnc2O[C@H]1CN(C)S(=O)(=O)c1ccc(F)cc1,inactive
13,C[C@@H]1CN([C@@H](C)CO)C(=O)c2cc(NC(=O)NC3CCCCC3)ccc2O[C@@H](C)CCCCO[C@@H]1CN(C)S(=O)(=O)c1ccc(Cl)cc1,inactive
14,CO[C@H]1CN(C)C(=O)c2ccc(NC(=O)c3ccccc3)cc2OC[C@H](C)N(C(=O)CN(C)C)C[C@@H]1C,inactive
15,C[C@@H]1CN([C@@H](C)CO)C(=O)Cc2cc(NC(=O)CCC(F)(F)F)ccc2O[C@@H]1CN(C)Cc1ccc(Oc2ccccc2)cc1,active
16,COc1cc(NC(C)CCCN)c2ncccc2c1.O=P(O)(O)O.O=P(O)(O)O (stereo not drawn),active
17,C[C@@H]1CCCCO[C@H](CN(C)C(=O)c2ccccc2)[C@@H](C)CN([C@@H](C)CO)C(=O)c2cc(NC(=O)CCC(F)(F)F)ccc2O1,inactive
18,Cc1noc(C)c1S(=O)(=O)Nc1ccc2c(c1)C(=O)N([C@@H](C)CO)C[C@@H](C)[C@H](CN(C)C(=O)NC1CCCCC1)O2,inactive
19,C[C@@H]1CCCCO[C@@H](CN(C)C(=O)Nc2cccc3ccccc23)[C@@H](C)CN([C@H](C)CO)C(=O)c2cc(NS(=O)(=O)c3ccc(F)cc3)ccc2O1,inactive
20,C[C@@H]1CN([C@@H](C)CO)C(=O)c2cc(NC(=O)C3CCCCC3)ccc2O[C@@H](C)CCCCO[C@H]1CN(C)CC1CCCCC1,active
21,Cc1cc(C(=O)Nc2cccc3c2O[C@@H](CN(C)Cc2ccc(Oc4ccccc4)cc2)[C@H](C)CN([C@@H](C)CO)C3=O)n(C)n1,inactive
22,C[C@@H]1CCCCO[C@H](CN(C)C(=O)Nc2cccc3ccccc23)[C@@H](C)CN([C@H](C)CO)C(=O)c2cc(N(C)C)ccc2O1,inactive

row,SMILES,cytotoxicity call
1,COC(=O)C1=C2CC[C@H](CO)NC(=O)N[C@H](Cc3ccccc3)C(=O)NCc3cn(nn3)C[C@@H](Cc3ccccc3)NC(=O)c3oc(c(C(=O)OC)c3C(=O)OC)CC[C@H](CO)NC(=O)N[C@H](Cc3ccccc3)C(=O)NCc3cn(nn3)C[C@@H](Cc3ccccc3)NC(=O)C(=C1C(=O)OC)O2,inactive
2,C[C@H]1CCCCO[C@H](CN(C)C)[C@@H](C)CN([C@@H](C)CO)C(=O)c2cc(NC(=O)Nc3cccc4ccccc34)ccc2O1,inactive
3,COc1ccccc1CNC(=O)C[C@@H]1C[C@H]2c3cc(NC(=O)Nc4ccc(C(F)(F)F)cc4)ccc3O[C@H]2[C@@H](CO)O1,active
4,COc1cccc(CN(C)C[C@H]2OCc3ccccc3-c3c(n(C)c4ccccc34)C(=O)N([C@@H](C)CO)C[C@@H]2C)c1,inactive
5,C=CCOC(=O)N(C)C[C@H]1OCCCC[C@H](C)Oc2ccc(NC(=O)Nc3ccccc3)cc2C(=O)N([C@@H](C)CO[Si](C)(C)C(C)(C)C)C[C@H]1C,active
6,C[C@H](CO)N1C[C@H](C)[C@H](CN(C)C(=O)Nc2ccc3c(c2)OCO3)OCCCC[C@H](C)Oc2ccc(NC(=O)Nc3cccc4ccccc34)cc2C1=O,inactive
7,C[C@@H]1CN([C@H](C)CO)C(=O)c2cccc(NC(=O)c3ccc(-c4nccs4)cc3)c2O[C@H]1CN(C)Cc1ccc(C(F)(F)F)cc1,inactive
8,C[C@@H]1CCCCO[C@H](CN(C)C)[C@H](C)CN([C@H](C)CO)C(=O)c2cc(NC(=O)Nc3ccc(C(F)(F)F)cc3)ccc2O1,active
9,C[C@@H]1CCCCO[C@H](CN(C)CC2CCCCC2)[C@H](C)CN([C@@H](C)CO)C(=O)c2cc(NC(=O)Nc3ccc(F)cc3)ccc2O1,active
10,O=C(CCCCCCC(=O)Nc1ccc([C@H]2C[C@H](c3ccccc3)O[C@H](c3ccccc3)O2)cc1)NO,inactive
11,COc1ccc(CNC(=O)C[C@H]2C[C@@H]3c4cc(NS(=O)(=O)c5ccc(F)cc5)ccc4O[C@@H]3[C@H](CO)O2)cc1,inactive
12,Cc1noc(C)c1S(=O)(=O)N(C)C[C@@H]1Oc2ccc(NS(=O)(=O)c3ccccc3)cc2C(=O)N([C@@H](C)CO)C[C@@H]1C,inactive
13,C[C@@H]1CCCCO[C@@H](CN(C)Cc2ccc(C(F)(F)F)cc2)[C@H](C)CN([C@H](C)CO)C(=O)c2cc(NC(=O)NC3CCCCC3)ccc2O1,active
14,CN(C)C(=O)CN1C[C@]23CN(Cc4cnn(C)c4)C[C@@H](C[C@@H]2S1(=O)=O)O3,inactive
15,C[C@@H]1CCCCO[C@H](CN(C)S(=O)(=O)c2cn(C)cn2)[C@@H](C)CN([C@@H](C)CO)C(=O)c2cc(NS(=O)(=O)c3cn(C)cn3)ccc2O1,inactive
16,CC(C)CC#Cc1ccc2c(c1)O[C@@H](CN(C)C(=O)c1ccncc1)[C@H](C)CN([C@H](C)CO)S2(=O)=O,inactive
17,COc1ccc(NC(=O)Nc2ccc3c(c2)C(=O)N([C@H](C)CO)C[C@H](C)[C@H](CN(C)S(=O)(=O)c2ccc(C)cc2)OCCCC[C@H](C)O3)cc1,inactive
18,C[C@@H]1CCCCO[C@H](CN(C)S(=O)(=O)c2cn(C)cn2)[C@H](C)CN([C@@H](C)CO)C(=O)c2cc(NC(=O)CCCN(C)C)ccc2O1,inactive
19,C[C@H](CO)N1C[C@H](C)[C@@H](CN(C)Cc2ccc(-c3ccccc3)cc2)Oc2ccc(NC(=O)Cc3ccccc3)cc2C1=O,inactive
20,Cc1noc(C)c1S(=O)(=O)N(C)C[C@H]1Oc2ccc(NC(=O)Cc3cn(C)c4ccccc34)cc2CC(=O)N([C@H](C)CO)C[C@@H]1C,inactive
21,C[C@@H]1CN([C@@H](C)CO)C(=O)c2cc(NS(=O)(=O)c3ccc(Cl)cc3)ccc2O[C@@H](C)CCCCO[C@H]1CN(C)C(=O)C1CCCCC1,inactive
22,C[C@@H]1CCCCO[C@@H](CN(C)C(=O)Nc2ccc(F)cc2)[C@H](C)CN([C@H](C)CO)C(=O)c2cc(NC(=O)Nc3ccccc3)ccc2O1,inactive

row,SMILES,cytotoxicity call
1,COc1ccc([Si](C)(C)[C@@H]2[C@@H](CC(=O)N3Cc4ccccc4C[C@H]3CO)O[C@]3(C(=O)N(C)c4c(Br)cc(C)cc43)[C@H]2C)cc1,inactive
2,C[C@@H]1CN([C@@H](C)CO)C(=O)c2cccc(NC(=O)Nc3ccc(F)cc3)c2O[C@H]1CN(C)Cc1ccc(Cl)c(Cl)c1,active
3,C[C@@H]1CN([C@H](C)CO)C(=O)c2cc(NS(=O)(=O)c3ccc(Cl)cc3)ccc2O[C@@H](C)CCCCO[C@@H]1CN(C)C(=O)C1CCCCC1,active
4,C[C@@H]1CN([C@@H](C)CO)C(=O)c2cc(NC(=O)Nc3cccc4ccccc34)ccc2O[C@H]1CN(C)CC1CCCCC1,inactive
5,CC(C)NC(=O)[C@@]1(C)c2ccccc2C(=O)N(Cc2cc(C(F)(F)F)cc(C(F)(F)F)c2)[C@H]1c1ccc(CO)cc1,inactive
6,COCCCNC(=O)[C@@]1(Cc2ccccc2I)c2ccccc2C(=O)N(Cc2ccccc2OC)[C@H]1c1ccc(CO)cc1,inactive
7,C[C@@H]1CN([C@@H](C)CO)C(=O)c2cc(NC(=O)CCN3CCOCC3)ccc2O[C@H]1CN(C)C(=O)Nc1ccc(F)cc1,inactive
8,C[C@@H]1CCCCO[C@H](CN(C)Cc2ccc3c(c2)OCO3)[C@@H](C)CN([C@@H](C)CO)C(=O)c2cc(NC(=O)NC3CCCCC3)ccc2O1,active
9,C[C@@H]1CCCCO[C@H](CN(C)C(=O)Nc2cccc3ccccc23)[C@@H](C)CN([C@H](C)CO)C(=O)c2cc(NC(=O)c3ccccc3)ccc2O1,inactive
10,C[C@@H]1CCCCO[C@H](CN(C)C(=O)Nc2cccc3ccccc23)[C@@H](C)CN([C@@H](C)CO)C(=O)c2cc(NC(=O)C3CCCCC3)ccc2O1,inactive
11,C[C@H](CO)N1C[C@H](C)[C@@H](CN(C)Cc2ccncc2)OCCCC[C@H](C)Oc2ccc(NC(=O)Nc3ccc(C(F)(F)F)cc3)cc2C1=O,inactive
12,C[C@H](CO)N1C[C@H](C)[C@@H](CN(C)Cc2ccc(C(F)(F)F)cc2)OCCCC[C@H](C)Oc2ccc(NS(=O)(=O)c3cccs3)cc2C1=O,inactive
13,C[C@H](CO)N1C[C@H](C)[C@H](CN(C)Cc2ccc(Cl)c(Cl)c2)OCc2ccccc2-c2c(n(C)c3ccccc23)C1=O,active
14,C[C@H](CO)N1C[C@H](C)[C@H](CN(C)Cc2ccc(Cl)c(Cl)c2)OCCCC[C@H](C)Oc2ccc(NC(=O)c3ccccc3)cc2C1=O,inactive
15,C[C@@H]1CCCCO[C@H](CN(C)C(=O)Nc2ccc(F)cc2)[C@@H](C)CN([C@H](C)CO)C(=O)c2cc(NC(=O)Nc3ccc(F)cc3)ccc2O1,inactive
16,C[C@@H]1CN([C@@H](C)CO)C(=O)Cc2cc(NC(=O)Nc3cccc4ccccc34)ccc2O[C@@H]1CN(C)S(=O)(=O)c1ccc(F)cc1,inactive
17,Cc1ccc(S(=O)(=O)Nc2ccc3c(c2)C(=O)N([C@H](C)CO)C[C@@H](C)[C@H](CN(C)C(=O)c2ccccc2)OCCCC[C@@H](C)O3)cc1,inactive
18,C[C@H](CO)N1C[C@H](C)[C@@H](CN(C)Cc2ccc(Cl)c(Cl)c2)Oc2ccc(NC(=O)CCCCCC(=O)Nc3ccccc3N)cc2CC1=O,inactive
19,C[C@@H]1CN([C@H](C)CO)C(=O)Cc2cc(NS(=O)(=O)c3ccccc3)ccc2O[C@H]1CN(C)S(=O)(=O)c1cn(C)cn1,active
20,Cc1noc(C)c1S(=O)(=O)Nc1ccc2c(c1)C(=O)N([C@H](C)CO)C[C@@H](C)[C@@H](CN(C)Cc1ccc(C(F)(F)F)cc1)OCCCC[C@@H](C)O2,inactive
21,CCS(=O)(=O)N1C[C@]2(CN(C2)S(=O)(=O)c2cn(cn2)C)c2c(n(c3cc(ccc23)OC)C)[C@H]1CO,inactive
